# According to the supplement of paper PMC8728848:
# Many of the other results were omitted from the sample, so the strongest signals are more common in it than they were.
# What was measured:
# Assay in all cases: glycan array binding signal (z-score within array); higher = stronger binding
# Conditions in all cases: glycan notation: IUPAC condensed, linker removed
# Gal3S(b1-4)Glc = target: Gal3S(b1-4)Glc
# Procedure, shortened: (§1)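 The Consortium for Functional Glycomics database supplied 3228 glycan arrays, of which those lacking an available protein sequence were dropped. The binding signal, a within-array Z-score, was averaged across arrays of the same protein sequence and across linkers. Negative scores can be read as non-binding.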
# [1] = target: Gal3S(b1-4)[Fuc(a1-3)]GlcNAc6S
# Procedure, shortened: as §1
# Gal3S6S(b1-4)GlcNAc6S = target: Gal3S6S(b1-4)GlcNAc6S
# Procedure, shortened: as §1
# Gal6S(b1-3)GlcNAc6S = target: Gal6S(b1-3)GlcNAc6S
# Procedure, shortened: as §1
# GalNAc(a1-3)Gal = target: GalNAc(a1-3)Gal
# Procedure, shortened: as §1
# [2] = target: Glc(a1-6)Glc(a1-6)Glc(a1-6)Glc
# Procedure, shortened: as §1
# [3] = target: GlcNAc(a1-4)Gal(b1-4)GlcNAc(b1-3)Gal(b1-4)[Fuc(a1-3)]GlcNAc(b1-3)Gal(b1-4)[Fuc(a1-3)]GlcNAc
# Procedure, shortened: as §1
# [4] = target: GlcNAc(b1-2)Gal(b1-3)GalNAc
# Procedure, shortened: as §1
# [5] = target: GlcNAc(b1-2)[GlcNAc(b1-4)]Man(a1-3)[GlcNAc(b1-4)][GlcNAc(b1-2)[GlcNAc(b1-6)]Man(a1-6)]Man(b1-4)GlcNAc(b1-4)[Fuc(a1-6)]GlcNAc
# Procedure, shortened: as §1
# [6] = target: GlcNAc(b1-2)[GlcNAc(b1-6)]Man(a1-6)[GlcNAc(b1-2)Man(a1-3)]Man(b1-4)GlcNAc(b1-4)[Fuc(a1-6)]GlcNAc
# Procedure, shortened: as §1
# [7] = target: GlcNAc(b1-2)[GlcNAc(b1-6)]Man(a1-6)[GlcNAc(b1-4)][GlcNAc(b1-2)Man(a1-3)]Man(b1-4)GlcNAc(b1-4)GlcNAc
# Procedure, shortened: as §1
# [8] = target: GlcNAc(b1-3)Gal(b1-4)GlcNAc(b1-3)Gal(b1-4)GlcNAc(b1-3)Gal(b1-4)GlcNAc(b1-3)Gal(b1-4)GlcNAc(b1-2)Man(a1-3)[GlcNAc(b1-3)Gal(b1-4)GlcNAc(b1-3)Gal(b1-4)GlcNAc(b1-3)Gal(b1-4)GlcNAc(b1-3)Gal(b1-4)GlcNAc(b1-2)Man(a1-6)]Man(b1-4)GlcNAc(b1-4)[Fuc(a1-6)]GlcNAc
# Procedure, shortened: as §1
# [9] = target: GlcNAc(b1-3)Gal(b1-4)GlcNAc(b1-3)Gal(b1-4)GlcNAc(b1-3)Gal(b1-4)GlcNAc(b1-3)Gal(b1-4)GlcNAc(b1-2)[GlcNAc(b1-3)Gal(b1-4)GlcNAc(b1-3)Gal(b1-4)GlcNAc(b1-3)Gal(b1-4)GlcNAc(b1-3)Gal(b1-4)GlcNAc(b1-6)]Man(a1-6)[GlcNAc(b1-3)Gal(b1-4)GlcNAc(b1-3)Gal(b1-4)GlcNAc(b1-3)Gal(b1-4)GlcNAc(b1-3)Gal(b1-4)GlcNAc(b1-2)Man(a1-3)]Man(b1-4)GlcNAc(b1-4)[Fuc(a1-6)]GlcNAc
# Procedure, shortened: as §1
# [10] = target: GlcNAc(b1-3)Gal(b1-4)GlcNAc(b1-6)[Gal(b1-3)]GalNAc
# Procedure, shortened: as §1
# Man(b1-4)GlcNAc = target: Man(b1-4)GlcNAc
# Procedure, shortened: as §1
# [11] = target: Neu5Ac(a2-3)Gal(b1-3)GlcNAc(b1-3)Gal(b1-4)GlcNAc
# Procedure, shortened: as §1
# [12] = target: Neu5Ac(a2-3)Gal(b1-3)[Fuc(a1-4)]GlcNAc(b1-3)Gal(b1-4)[Fuc(a1-3)]GlcNAc
# Procedure, shortened: as §1
# [13] = target: Neu5Ac(a2-3)Gal(b1-4)GlcNAc(b1-2)Man
# Procedure, shortened: as §1
# [14] = target: Neu5Ac(a2-3)Gal(b1-4)GlcNAc(b1-2)[Neu5Ac(a2-3)Gal(b1-4)GlcNAc(b1-4)]Man(a1-3)[GlcNAc(b1-4)][Neu5Ac(a2-3)Gal(b1-4)GlcNAc(b1-4)Man(a1-6)]Man(b1-4)GlcNAc(b1-4)GlcNAc
# Procedure, shortened: as §1
# [15] = target: Neu5Ac(a2-3)Gal(b1-4)GlcNAc(b1-3)Gal
# Procedure, shortened: as §1
# [16] = target: Neu5Ac(a2-3)Gal(b1-4)GlcNAc(b1-3)Gal(b1-4)GlcNAc(b1-2)Man(a1-3)[Neu5Ac(a2-3)Gal(b1-4)GlcNAc(b1-3)Gal(b1-4)GlcNAc(b1-2)Man(a1-6)]Man(b1-4)GlcNAc(b1-4)GlcNAc
# Procedure, shortened: as §1
# [17] = target: Neu5Ac(a2-3)Gal(b1-4)GlcNAc(b1-3)[Neu5Ac(a2-3)Gal(b1-4)GlcNAc(b1-6)]GalNAc
# Procedure, shortened: as §1
# [18] = target: Neu5Ac(a2-3)[GalNAc(b1-4)]Gal(b1-4)GlcNAc
# Procedure, shortened: as §1
# [19] = target: Neu5Ac(a2-3)[GalNAc(b1-4)]Gal(b1-4)GlcNAc(b1-3)GalNAc
# Procedure, shortened: as §1
# [20] = target: Neu5Ac(a2-6)Gal(b1-4)GlcNAc(b1-2)Man(a1-6)[Gal(b1-4)GlcNAc(b1-2)Man(a1-3)]Man(b1-4)GlcNAc(b1-4)GlcNAc
# Procedure, shortened: as §1
# [21] = target: Neu5Ac(a2-8)Neu5Ac(a2-3)[GalNAc(b1-4)]Gal(b1-4)Glc
# Procedure, shortened: as §1
# [22] = target: Neu5Ac9Ac(a2-6)Gal(b1-4)GlcNAc
# Procedure, shortened: as §1
# [23] = target: Neu5Gc(a2-3)Gal(b1-3)GlcNAc
# Procedure, shortened: as §1
binder,measurement,setting,value
"Tp0751, 83732 (protein) MSYYHHHHHHLESTSLYKKAGFQHGHVPPRRIPPHDTFGALPTAALPSNARDTAAHPSDTADNTSGSSTTTDPRSHGNAPPAPVGGAAQTHTQPPVQTAMRIALWNRATHGEQGALQHLLAGLWIQTEISPNSGDIHPLLFFDREHAEITFSRASVQEIFLVDSAHTHRKTVSFLTRNTAISSIRRRLEVTFESHEVIHVRAVEDVARLKIGSTSMWDGQYTRYHAGPASAPSP",glycan array binding signal (z-score),Gal3S(b1-4)Glc,5.83
same,glycan array binding signal (z-score),[1],1.94
same,glycan array binding signal (z-score),Gal3S6S(b1-4)GlcNAc6S,2.54
same,glycan array binding signal (z-score),Gal6S(b1-3)GlcNAc6S,2.18
same,glycan array binding signal (z-score),GalNAc(a1-3)Gal,-0.699
same,glycan array binding signal (z-score),[2],1.24
same,glycan array binding signal (z-score),[3],1.63
same,glycan array binding signal (z-score),[4],-0.378
same,glycan array binding signal (z-score),[5],-0.299
same,glycan array binding signal (z-score),[6],0.781
same,glycan array binding signal (z-score),[7],-0.584
same,glycan array binding signal (z-score),[8],-0.326
same,glycan array binding signal (z-score),[9],-0.088
same,glycan array binding signal (z-score),[10],-0.81
same,glycan array binding signal (z-score),Man(b1-4)GlcNAc,-0.599
same,glycan array binding signal (z-score),[11],0.058
same,glycan array binding signal (z-score),[12],0.658
same,glycan array binding signal (z-score),[13],6.75
same,glycan array binding signal (z-score),[14],-0.386
same,glycan array binding signal (z-score),[15],-0.332
same,glycan array binding signal (z-score),[16],0.542
same,glycan array binding signal (z-score),[17],-0.246
same,glycan array binding signal (z-score),[18],-0.76
same,glycan array binding signal (z-score),[19],0.098
same,glycan array binding signal (z-score),[20],-0.478
same,glycan array binding signal (z-score),[21],-0.022
same,glycan array binding signal (z-score),[22],-0.145
same,glycan array binding signal (z-score),[23],0.052
